Results as given in PubChem BioAssay AID485298 (National Center for Advancing Translational Sciences (NCATS), 2010).
Hit rate of the full screen: of about 320,000 compounds, about 740 (0.23%) were called active. Entries that show only a call come without a potency. Roughly 2% stayed inconclusive and do not appear here. The sample holds actives, similar compounds and a random draw of the others, so the mix is not that of the screen. Calls come from the whole dose curve; as a rule, active = well fitted activation curve with a large enough effect; inconclusive = small, poorly fitted or top-dose-only effect; inactive = no such curve, though single readings can be large or run the other way.

test: qHTS Assay for Small Molecule Inhibitors of Mitochondrial Division or Activators of Mitochondrial Fusion; note: nearly all actives have a fitted effect of over 45% in size; details: S. cerevisiae fusion-defective mutant growth rescue, CellTiterGlo 48 h; series mostly up to 46.1 µM
From the text: NIH Chemical Genomics Center [NCGC] NIH Molecular Libraries Probe Production centers Network [MLPCN] MLPCN Grant: MH081279-01 Assay Submitter (PI): Jodi M. Nunnari NCGC Assay Overview: The budding yeast S. cerevisiae is a powerful system to study mitochondrial fusion. Unlike other organisms, yeast cells without functional mitochondrial DNA (mtDNA) can be propagated and studied as long as they maintain a mitochondrial compartment and are provided with a fermentable carbon source. When mitochondrial fusion is blocked in yeast, mitochondrial tubules rapidly fragment and division continues unopposed. Under conditions where fusion is compromised in mammalian cells, nearly identical changes in mitochondrial structure have been observed. Thus, these findings indicate that steady state mitochondrial structure in cells is a characteristic and specific indicator of fusion activity. Mounting evidence has pointed to a connection between mitochondrial dynamics and apoptosis in mammalian cells. These studies indicate that in mammalian cells mitochondrial dynamics are more integrated into cellular processes than in yeast cells and have evolved not only to distribute the organelle but also to aid in the regulation of cellular homeostasis. Mitochondrial fusion proteins attenuate apoptosis by inhibiting the release of cytochrome c from mitochondria, in part by controlling cristae structures. Thus, small molecules that inhibit mitochondrial […] may promote apoptosis and potentially act as novel chemotherapeutics and stimulation of apoptosis has become an attractive target of anti-cancer therapies. To identify inhibitors of mitochondrial division, we exploit the growth phenotypes of mitochondrial fusion-defective mutants. The temperature sensitive fusion alleles, such as fzo1-1 and mgm1-5, cause mitochondrial membranes to fragment in cells under non-permissive conditions and cells lose mtDNA, and are unable to grow in the presence of non-fermentable carbon source glycerol. Inhibiting mitochondrial division rescues growth. We have developed and optimized a luminescence cell viability assay in 1536 well format for the identification of inhibitors in the yeast mitochondrial fusion-defective assay.
The yeast glycerol stocks where kindly supplied by the laboratory of Dr. Jodi Nunnari, University of California, Davis. All yeast glycerol stock solutions were stored in single use aliquots at -80C. The CellTiterGlo luminescence reagent, containing luciferase and luciferin, were purchased from Promega, and the reagents were stored according to manufacturer's instructions. The Buffer components for the YPEG yeast growth medium were purchased from Sigma-Aldrich (St. Louis, MO). YPEG growth medium: 1% (w/v) yeast extract, 2% (w/v) Bacto-peptone, 3% Ethanol, 3% glycerol, 0.4mM Tryptophan, 0.36mM Adenine. qHTS Assay Protocol: 1.#Dispense 2.5 ul yeast growth medium per 1536 well plate. 2.#Transfer 23 nl per well of compound to plate. 3.#Dispense 2.5 ul yeast solution at appropriate seeding density per well. 4.#Incubate for 48 hours at 37C. 5.#Dispense 5 ul of CellTiterGlow solution per well. 6.#Incubate at ambient for 10 minutes. 7.#Read using bio-luminescence protocol on Viewlux.
Potency is the fitted concentration of half-maximal effect.

| SMILES | Potency |
| --- | --- |
| COc1ccc(C2CC(=O)Nc3c2c(=O)nc2c(C)cccn32)cc1OC (stereo unspecified) | inactive |
| CN(C)c1nc(N)nc(CSc2nnnn2-c2cccc3ccccc23)n1 | inactive |
| O=C(NCC(c1ccco1)S(=O)(=O)c1cccs1)c1ccc(F)cc1 (stereo unspecified) | inactive |
| COc1ccc(C(=O)N2CC3(C)CC2CC(C)(C)C3)cc1OC (stereo unspecified) | inactive |
| CN(C)C(=O)c1ccc2c(c1)C1C3CCC(C3)C1C(c1ccccc1)N2 (stereo unspecified) | 12.6 µM (active) |
| COc1cc(OC)cc(-c2c(-c3ccc(F)cc3)c3cc(-c4ccc5cc[nH]c5c4)ccc3n2C)c1 | inactive |
| CC1(C)Cc2ccccc2/C(=C/C(=O)c2ccccc2)N1 | inactive |
| O=C(c1ccc(S(=O)(=O)c2ccccc2)cc1)N1CCCCCC1 | inactive |
| COc1cc2c(cc1OC)/C(=C/C(=O)c1ccc(NC(C)=O)cc1)NCC2 | inactive |
| Cc1csc(=NC(=O)c2ccccc2)n1CCO | inactive |
| Cc1ccc(C(CNC(=O)Nc2cccc(C)c2)N2CCN(C)CC2)cc1 (stereo unspecified) | inactive |
| Cc1cccc(NC(c2cccc(F)c2)c2ccc3ccc(C)nc3c2O)n1 (stereo unspecified) | inactive |
| C=CC1(C)CC(=O)C2(O)C(C)(O1)C(OC(C)=O)C(O)C1C(C)(C)CCC(O)C12C (stereo unspecified) | inactive |
| CCC(C)(C)n1nnnc1C(c1ccc(OC)c(OC)c1)N1CCN(C(=O)c2ccco2)CC1 (stereo unspecified) | inactive |
| CCCCCc1ccc(-c2ccc(C(=O)O)cc2)nc1 | 15.8 µM (active) |
| O=C(N/C(=C\c1ccc([N+](=O)[O-])cc1)C(=O)N1CCCCC1)c1ccco1 | inactive |
| Cc1ccc(N2CCN(/N=C/c3cccs3)CC2)cc1 | inactive |
| COC(=O)COc1ccc(C2NC(=O)NC(C)=C2C(=O)NCc2ccccc2)cc1OC (stereo unspecified) | inactive |
| CCN1C(=O)[C@@H]2[C@@H](c3ccc(-c4cccc(Cl)c4)cc3)N3CCC[C@@]3(C(=O)OC)[C@@H]2C1=O | inactive |
| COc1ccc(-n2c(SCC(=O)Nc3ccc(Cl)c(C)c3)nc3n[nH]c(C)c3c2=N)cc1 | inactive |
| CCCS(=O)(=O)N1CCCC(C(=O)N2CCN(c3ccccc3)CC2)C1 (stereo unspecified) | inactive |
| COc1cc(NC(=O)CSc2nc3nc(C)c(Cc4ccc(C)cc4)c(C)n3n2)cc(OC)c1OC | inactive |

| SMILES | Potency |
| --- | --- |
| CCOC(=O)[C@@H]1[C@H]2COc3ccc(Br)cc3[C@H]2N2C(=O)N(c3ccc(Cl)cc3)C(=O)[C@@]12C | inactive |
| COc1ccccc1-n1c(-c2ccc(C)cc2)cn2c3c(=O)n(C)c(=O)n(C)c3nc12 | inactive |
| CC(=O)Nc1ccc(C(=O)Nc2cccc(S(=O)(=O)NC3=NCCC3)c2)cc1 | inactive |
| CC1CC2C3CCC4=CC(=O)C=C[C@]4(C)[C@@]3(F)[C@@H](O)C[C@]2(C)[C@@]1(O)C(=O)CO (stereo partly specified) | inactive |
| CCC1=Nc2cc(C(=O)NCCCOC(C)C)ccc2Sc2ccc(C)cc21 | inactive |
| Cc1ccsc1/C=C1\SC(N2CCOCC2)=NC1=O | inactive |
| NS(=O)(=O)c1cccc(NC(=O)CSc2nc3ccccc3n2-c2ccccc2)c1 | inactive |
| CCOC(=O)c1ccc(-c2ccc(/C=C(\C#N)C(=O)Nc3ccc(C)cc3)o2)cc1 | inactive |
| CCCC1=Nc2cc(C(=O)NCc3ccco3)ccc2Sc2ccccc21 | 31.6 µM (active) |
| COC(=O)c1c(NC(=O)c2cccs2)sc2c1CCCC2 | 14.1 µM (active) |
| COC(=O)CN1C(=O)[C@H]2[C@@H](C3CC3)N3C(=O)CN(Cc4ccc(-c5ccccc5)cc4)C(=O)[C@@]3(Cc3ccccc3)[C@H]2C1=O | inactive |
| COc1ccc([C@H]2CC(=O)C=C(c3ccc(CO)cc3)C2)cc1 | inactive |
| CCCC(O)(CCC)C(=O)NN(C(=O)CCl)c1cccc(C)c1 | inactive |
| O=C(CO/N=C/c1ccc(OC(F)F)cc1)NCc1ccc(F)cc1 | 6.31 µM (active) |
| Cc1c(S(=O)(=O)N2CC(C)CC(C)C2)c(=O)n(C)c(=O)n1C (stereo unspecified) | inactive |
| O=C(Nc1nnc(-c2ccccc2)o1)c1cc(-c2cccs2)nc2ccccc12 | 12.6 µM (active) |
| O=C1CN(C(=O)CN2C(=O)NC3(CCCCC3)C2=O)c2ccccc2N1 | inactive |
| CCC(=O)Nc1ccc(-c2ccc(N3CCCCC3)nn2)cc1 | 17.8 µM (active) |
| O=C1Nc2ccccc2/C1=C/c1ccnc2ccccc12 | inactive |
| C=CCNC(=O)CCCC(=O)NCC=C | inactive |
| Cc1c(C(=O)N2CCCc3ccccc32)sc2nc(-c3ccccc3)cn12 | inactive |
| COC(=O)c1c(C(=O)OC)c2n(c1C)CCS2 | inactive |

| SMILES | Potency |
| --- | --- |
| Cc1ccc(N2CCN(C3=NC(=O)/C(=C\c4cccs4)S3)CC2)cc1 | 22.4 µM (active) |
| O=C1CCCC2=C1C(c1cccs1)CC(=O)N2c1ccc(F)cc1 (stereo unspecified) | inactive |
| CCCN1CCN(C(=O)Cn2ncc3ccccc32)CC1 | inactive |
| COc1ccc(NS(=O)(=O)c2ccc(C)c(C(=O)N(C)Cc3ccc(OC)cc3OC)c2)cc1 | inactive |
| O=C(Nc1cccc(-c2nc3ccccc3o2)c1)c1cccc(Br)c1 | inactive |
| O=c1c(Cl)c(NCc2ccc(F)cc2Cl)cnn1C12CC3CC(CC(C3)C1)C2 | inactive |
| O=C(COC(=O)c1ccccc1Cl)NC1CCCCCCC1 | inactive |
| O=C1c2cccc3cccc(c23)C(=O)N1CCCCCc1n[nH]c(=S)o1 | inactive |
| CC(C)(C)Cc1nnc(NC(=O)c2cc(-c3ccccc3)nc3ccccc23)s1 | inactive |
| Cc1ccc(C(=O)NC(=S)Nc2ccc3[nH]c(=O)[nH]c3c2)cc1C | inactive |
| CN(C)/C=C1/Nc2ccccc2C1=O | inactive |
| CCCCN(C(=O)C(CCSC)N1C(=O)c2ccccc2C1=O)c1c(N)n(CCC)c(=O)[nH]c1=O (stereo unspecified) | inactive |
| O=C(C(NS(=O)(=O)c1cccc2nsnc12)c1ccccc1)N1CCN(c2ccccc2)CC1 (stereo unspecified) | 17.8 µM (active) |
| Cc1ccc2c(N)c(C(=O)c3ccccc3)sc2n1 | inactive |
| O=C(NC1CCCC1)C1CC(=O)N(c2ccc(F)cc2)C1 (stereo unspecified) | inactive |
| CCCCCc1ccc(-c2cn(Cc3ccc4ccccc4c3)nn2)cc1 | inactive |
| O=C(N/N=C/c1c(Cl)[nH]c2ccccc12)c1sc2ccccc2c1Cl | 15.8 µM (active) |
| NC(=O)C1CCN(Cc2nc3c(Br)cc(Br)cc3c(=O)[nH]2)CC1 | inactive |
| Cc1csc(=Nc2ccccc2)n1CCO | inactive |
| CCC1=Nc2cc(C(=O)NCCN3CCCC3)ccc2Sc2ccc(C)cc21 | inactive |
| O=C(CN1C(=O)/C(=C\c2ccccc2F)SC1=S)Nc1nc2ccccc2s1 | 12.6 µM (active) |
| CC1CCN(C(=O)c2ccc(CSc3ccc(Cl)cc3)cc2)CC1 | inactive |
